Several values for one entry are separate records, joined by “and”; a condition that tells them apart may be missing. Equal values may be shown once. Records with an inconclusive call do not appear. Activity calls are given as the source filed them. Rule for the calls: active = hit-call score of the fitted dose curve at least 0.9, where 1 is the maximum; inconclusive = response in the unintended direction; inactive = score below 0.9.
biological target: Cellular tumor antigen p53 (Homo sapiens) (UniProt P04637); assay: TOX21_p53_BLA_p4_ratio: Tox21 HCT-116 p53 Agonism Beta-lactamase Assay, Ratio, Phase 4 (AID 2283601)
Sequence (P04637 whole entry, looked up): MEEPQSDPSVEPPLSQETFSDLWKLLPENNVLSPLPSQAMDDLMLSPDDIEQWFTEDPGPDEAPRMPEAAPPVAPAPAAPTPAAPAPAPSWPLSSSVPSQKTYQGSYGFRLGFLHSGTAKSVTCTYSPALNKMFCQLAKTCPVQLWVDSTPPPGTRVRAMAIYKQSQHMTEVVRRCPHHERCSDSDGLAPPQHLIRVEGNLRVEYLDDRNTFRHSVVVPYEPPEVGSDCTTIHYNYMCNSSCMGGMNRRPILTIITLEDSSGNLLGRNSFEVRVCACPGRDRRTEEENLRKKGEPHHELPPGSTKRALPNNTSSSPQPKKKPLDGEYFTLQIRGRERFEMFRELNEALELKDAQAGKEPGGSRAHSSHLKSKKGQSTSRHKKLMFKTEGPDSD
In short: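 Signal is the blue/green (460nm/530nm) ratio of cleaved versus uncleaved CCF4-AM substrate, read after 2 h substrate loading. Cells were HCT116 carrying the p53-responsive beta-lactamase reporter, dosed 16 h at 37C, 5% CO2; CellTiter-Glo measured in parallel.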

Row | Structure (SMILES) | outcome | AC50
1 | Oc1ccc(/C=C/c2cc(O)cc(O)c2)cc1 | inactive | –
2 | O=C(O)c1ccc2c(c1)C(=O)OC2=O | inactive | –
3 | N=C1C=CC(=C(c2ccc(N)cc2)c2ccc(N)cc2)C=C1 | inactive | –
4 | CC1(C)[C@@H]2CC[C@@]1(C)C(=O)C2 | inactive | –
5 | Oc1ccc(-c2ccccc2)c(Cl)c1 | – | 76.2 µM (active)
6 | C=C(C)C(=O)OCCOC(=O)C(=C)C | inactive | –
7 | Oc1c(Cl)cc(Cl)c(Cl)c1Cl | – | 35.5 µM (active) and 18.8 µM (active)
8 | O=C(O)C1CCC(C(=O)O)CC1 (stereo not given) | – | 85.8 µM (active)
9 | CCCCNC(=S)NCCCC | inactive | –
10 | O=C(Cl)c1ccc(C(=O)Cl)cc1 | inactive | –
11 | C=C1C[C@H]2[C@@H]3C=C(C)C4=CC(=O)CC[C@]4(C)[C@H]3CC[C@]2(C)[C@@]1(OC(C)=O)C(C)=O | inactive | –
12 | O=C(O[C@@H]1Cc2c(O)cc(O)cc2O[C@@H]1c1cc(O)c(O)c(O)c1)c1cc(O)c(O)c(O)c1 | inactive | –
13 | C=CC(=O)OCCCCCCCC(C)C | inactive | –
14 | CCCCC(=O)O | inactive | –
15 | O=C(O)/C=C/c1ccccc1 | inactive | –
16 | CCCCCC[C@@H](O)C/C=C\CCCCCCCC(=O)OCC(O)CO (stereo not given in full) | inactive | –
17 | Clc1cc(Cl)c(Cl)c(Cl)c1Cl | inactive | –
18 | CCCCCCCCCCCC(=O)OCC | inactive | –
19 | Fc1ccc(Br)cc1 | inactive | –
20 | CCCCCCOc1ccc(N)cc1 | inactive | –
21 | O=C1CCCCCCCCCCCN1 | inactive | –
22 | C1CNCCN1 | inactive | –
23 | CCCCCCCCCCCCc1ccc(O)cc1 | – | 28.3 µM (active)
24 | CCCCCCC=O | inactive | –
25 | CCCCCCCC(=O)OCC(COC(=O)CCCCCCC)OC(=O)CCCCCCC | inactive | –

Source: PubChem BioAssay (EPA / NIEHS)
